Experimental data taken from PubChem BioAssay (NCATS).
Records with an inconclusive call do not appear. The source made the active and inactive calls. The call rests on the fitted dose curve; in most records, active means well fitted inhibition curve with a large enough effect; inconclusive means small, poorly fitted or top-dose-only effect; inactive means no such curve, though single readings can be large or run the other way.

Biological target: Cytochrome P450 3A4 (Homo sapiens) (UniProt P08684)
Sequence (P08684 whole entry, looked up): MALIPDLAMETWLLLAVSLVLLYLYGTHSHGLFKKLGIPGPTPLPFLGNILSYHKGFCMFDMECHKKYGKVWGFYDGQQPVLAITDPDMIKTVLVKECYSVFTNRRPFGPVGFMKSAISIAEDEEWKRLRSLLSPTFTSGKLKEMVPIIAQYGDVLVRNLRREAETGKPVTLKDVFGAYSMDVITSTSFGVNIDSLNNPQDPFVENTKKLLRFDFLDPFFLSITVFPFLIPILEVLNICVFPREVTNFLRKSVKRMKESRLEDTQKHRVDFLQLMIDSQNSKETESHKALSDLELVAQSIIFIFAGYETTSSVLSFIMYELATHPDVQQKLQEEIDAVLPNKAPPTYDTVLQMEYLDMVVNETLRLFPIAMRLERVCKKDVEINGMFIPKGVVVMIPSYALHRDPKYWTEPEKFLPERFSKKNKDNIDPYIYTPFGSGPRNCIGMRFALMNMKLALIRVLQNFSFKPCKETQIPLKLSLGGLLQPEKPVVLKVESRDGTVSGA
Test: qHTS Assay for Inhibitors and Substrates of Cytochrome P450 3A4 (AID 884); further: nearly all actives have a fitted effect of over 50% in size
Conditions: recombinant CYP3A4, Luciferin-PPXE luminescence; series mostly up to 57.1 µM; activity change, negative = inhibition: at the top concentration
Outline: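 Luminescent readout of luciferin produced by CYP3A4 (20 nM) dealkylation of Luciferin-PPXE, 25 uM (its KM). NADPH-driven reaction ran 60 min at RT after 10 min compound preincubation; data scaled to 57 uM ketoconazole as 100% inhibition.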
On the % scale 0 is the no-effect control and ±100 the full control effect; potency means the concentration at half of the fitted maximal effect.

SMILES | activity change, negative = inhibition | Potency
O=C(O)c1ccc(NS(=O)(=O)c2ccsc2C(=O)O)c(O)c1 | -12.7% (inactive) | 
O=C(Nc1cc(NC(=O)c2ccccc2)c(C(=O)O)cc1C(=O)O)c1ccccc1 | -14% (inactive) | 
COC(=O)[C@@H]1C[C@@]2(O)[C@@H](O)[C@@H](O)[C@@H](O)C[C@H]2N1Cc1ccc(Cl)cc1 | -7.3% (inactive) | 
C=CC[C@@H]1C=C[C@@H](O/N=C(/C)CCC(=O)OC[C@@H]2O[C@H](C#Cc3ccccc3)C=C[C@@H]2Oc2ccc(C)cc2)[C@@H](CO)O1 |  | 5.01 µM (active)
COC(=O)[C@@H]1C[C@@]2(O)[C@@H](O)[C@@H](O)[C@@H](O)C[C@H]2N1CC1CC1 | -26.7% (inactive) | 
CN1C[C@@H]2C(c3ccc(C(F)(F)F)cc3)C3(c4ccccc4)CC2(C3)[C@H]1c1ccccc1 (stereo not given in full) | -28.8% (inactive) | 
Cc1ccc(B(O)O)cc1 | -24.1% (inactive) | 
C=CCN1CCc2c(cc(O)c(O)c2Cl)C(c2cccc(C)c2)C1 (stereo not given) | -23.2% (inactive) | 
N#Cc1ccc(C23CC4(C2)[C@H](CN(Cc2ccc(C(F)(F)F)cc2)[C@@H]4c2ccccc2)C3c2ccc(Cl)nc2)cc1 (stereo not given in full) | -22.4% (inactive) | 
O=C(O)c1ccc(NS(=O)(=O)c2ccsc2C(=O)O)cc1 | -21.7% (inactive) | 
CCCCCCCCCCCCCCCC(=O)NCCc1ccc(O)c(O)c1 | -24.9% (inactive) | 
CN(C)/C=N/c1cc(=O)[nH]c(=O)n1C | 7.82% (inactive) | 
N=C(N)c1ccc(N2CCN(C3CCN(CC(=O)O)CC3)CC2)cc1 | -7.22% (inactive) | 
OB(O)c1ccc(B(O)O)cc1 | -24.2% (inactive) | 
COC(=O)[C@@H]1C[C@@]2(O)[C@H](O)[C@H](O)[C@H](O)C[C@H]2N1Cc1ccc(C(C)(C)C)cc1 | -27.1% (inactive) | 
CCC1=C2CC[C@H]3C(=O)NC(=O)[C@H]3[C@H]2[C@@]2(C)C(=NCCOC)OC(=O)N2C1=O | -30.8% (inactive) | 
CC1=C(C(=O)OCc2ccccc2)C(c2cccc([N+](=O)[O-])c2)NC(=O)N1CCCCCC(=O)O (stereo not given) | 6.69% (inactive) | 
COc1ccc(B(O)O)cc1 | -3.45% (inactive) | 
COC(=O)[C@@H]1C[C@@]2(O)[C@@H](O)[C@@H](O)[C@@H](O)C[C@H]2N1Cc1ccc(N2CCOCC2)cc1 | -13.7% (inactive) | 
COC(=O)[C@@H]1C[C@@]2(O)[C@H](O)[C@H](O)[C@H](O)C[C@H]2N1C/C=C/c1ccccc1 | -16.6% (inactive) | 

SMILES | activity change, negative = inhibition | Potency
Cn1c(N)cc(=O)n(Cc2ccccc2)c1=O | -42.5% (inactive) | 
O=C(O)c1cc(-c2ccco2)nc2ccccc12 | -26.4% (inactive) | 
O=C(O)c1cc(C(F)(F)F)nc2c(C(F)(F)F)cccc12 | -26% (inactive) | 
COC(=O)c1ccc(CN2[C@H](C(=O)OC)C[C@@]3(O)[C@@H](O)[C@@H](O)[C@@H](O)C[C@@H]23)cc1 | -18.1% (inactive) | 
C[C@@]1(O)C(O)[C@@H](CO)O[C@H]1n1cnc2c(NC3CCCC3)nc(Cl)nc21 (stereo not given in full) | -29.2% (inactive) | 
CN1CCN(C(=O)c2nc3ccc(Cl)cc3[nH]2)CC1 | -19% (inactive) | 
CCC1=C2CC[C@H]3C(=O)N(C)C(=O)[C@H]3[C@H]2[C@@]2(C)C(=NCC(=O)OC)OC(=O)N2C1=O | -23.8% (inactive) | 
COC(=O)[C@@H]1C[C@@]2(O)[C@@H](O)[C@@H](O)[C@@H](O)C[C@H]2N1Cc1ccc(C)s1 | -12.2% (inactive) | 
Cn1c(N)c(C(=O)COC(=O)c2cc(C(F)(F)F)nc3ccccc23)c(=O)n(C)c1=O | 9.74% (inactive) | 
NC(=O)NCc1ccccc1 | -3.44% (inactive) | 
CCCN1[C@H](C(=O)OC)C[C@@]2(O)[C@@H](O)[C@@H](O)[C@@H](O)C[C@@H]12 | -12.3% (inactive) | 
O=C(O)c1ccc(B(O)O)cc1 | -3.26% (inactive) | 
COC(=O)CC1Oc2cc3oc4c5ccccc5oc(=O)c4c3cc2O1 (stereo not given) | -0.639% (inactive) | 
COC(=O)c1cccc(C23CC4(C2)[C@H](CN(Cc2ccc(-c5ccccc5)cc2)[C@@H]4c2ccccc2)C3c2ccc(Cl)nc2)c1 (stereo not given in full) | -26.5% (inactive) | 
CN(C)c1ccc(CNC(=O)[C@@]2(C)C=C[C@@H](Cc3ccccc3)N2C)cc1 | -79.9% (inactive) | 
COC(=O)c1cccc(C23CC4(C2)[C@H](CN(CC2CCCCC2)[C@@H]4c2ccccc2)C3c2ccc(Cl)nc2)c1 (stereo not given in full) |  | 15.8 µM (active)
COC(=O)c1ccc(C23CC4(C2)[C@H](CN(Cc2ccc(C(F)(F)F)cc2)[C@@H]4c2ccccc2)C3c2ccc(C(F)(F)F)cc2)cc1 (stereo not given in full) | -25% (inactive) | 
CN(C)/C=N/c1cc(=O)n(C)c(=O)n1CC1CC1 | -22.2% (inactive) | 
Cc1cc(N)c2cc(OCCOc3ccc4nc(C)cc(N)c4c3)ccc2n1 | -0.402% [at 11.4 µM] (inactive) | 
Cn1c(N)c(C(=O)COC(=O)c2cc(C(F)(F)F)nc3c(C(F)(F)F)cccc23)c(=O)n(C)c1=O | -12.2% (inactive) | 
